Source: PubChem BioAssay (National Center for Advancing Translational Sciences (NCATS))
The list is not random: actives were taken first. Their share in the collection is about 6.1%.
D1 agonist: activates the human D1 dopamine receptor | 360,000 tested, 1% active | HEK293 T-REx D1 cells, calcium flux, agonist mode | activation, % at 2 µM; in the data active = activation above about 30%; also: 0% is about no effect
Target sequence (P21728 whole entry, looked up): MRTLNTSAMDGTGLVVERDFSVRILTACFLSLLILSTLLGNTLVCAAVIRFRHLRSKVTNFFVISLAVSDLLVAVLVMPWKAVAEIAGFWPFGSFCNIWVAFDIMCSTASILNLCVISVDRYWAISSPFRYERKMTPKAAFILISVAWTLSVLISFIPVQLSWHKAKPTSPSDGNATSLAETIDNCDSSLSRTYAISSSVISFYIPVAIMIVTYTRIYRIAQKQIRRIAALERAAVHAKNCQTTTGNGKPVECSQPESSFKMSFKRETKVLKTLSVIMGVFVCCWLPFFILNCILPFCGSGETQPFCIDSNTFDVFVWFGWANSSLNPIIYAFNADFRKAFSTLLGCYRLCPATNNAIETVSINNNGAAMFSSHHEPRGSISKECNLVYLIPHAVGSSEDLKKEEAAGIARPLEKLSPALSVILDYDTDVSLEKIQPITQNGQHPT
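Tetracycline-induced HEK293 TREx D1 cells, force-coupled to calcium signalling, were dye-loaded with a no-wash calcium kit. Compound was pin-added after a 10 s baseline. Fluorescence was read kinetically at 1 cycle/s for 180 s, with calcium rises flagged as agonism.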
D1 antagonist: human D1 dopamine receptor antagonism; P21728; HEK293 TREx D1 cells, calcium flux, dopamine EC80; hits give low values; activity change, negative = inhibition, % at 10 µM; 360,000 tested, 3.2% active; AID 504652; in the data active = activity change below about -30%; also: % is scaled to controls: 0 for no effect and ±100 for the full control effect
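Compound effects on dopamine-evoked calcium signalling were measured in tetracycline-induced HEK293 Trex D1 cells. Dopamine at EC80 followed a 180 s compound pre-read, and fluorescence was tracked kinetically for 180 s more.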
DRD3 agonist: activates the human D3 dopamine receptor; D3R DiscoveRx beta-arrestin cells, luminescence, 90 min; P35462; AID 652048; 410,000 tested, 0.58% active; max activation, %; in the data active = max activation above about 30%; also: 0% is about no effect
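Agonist mode: compounds and dopamine controls were applied to plated cells for 90 min at 37 degrees C after an overnight attachment at 1500 cells/well. Luminescent read-out followed 30 - 60 minutes at room temperature with DiscoveRx detection reagent.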
DRD3 antagonist: antagonists of human D3 dopamine receptor. D3R cells, DiscoveRx beta-arrestin luminescence, antagonist mode; hits give low values. max response, negative = inhibition, %. 360,000 tested, 2.5% active; in the data active = max response below about -50%; inconclusive = no clear call, values can overlap the other calls; also: % is scaled to controls: 0 for no effect and ±100 for the full control effect
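Cells plated overnight at 1500 cells/well, then exposed to library compounds with dopamine controls for 90 minutes at 37 degrees C. DiscoveRx reagent added for 30–60 minutes at room temperature; luminescence read, quantitative HTS format.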
D1 PAM: potentiators of human D1 dopamine receptor | potentiation, % at 10 µM | HEK293 TREx D1 cells, calcium flux, dopamine EC20 potentiation | 360,000 tested, 0.036% active; in the data active = potentiation above about 30%; also: 0% is about no effect
Numbers without * were called inactive; ? = inconclusive; . = no result given; ! = not confirmed by another sample.

SMILES	D1 agonist	D1 antagonist	DRD3 agonist	DRD3 antagonist	D1 PAM
c1ccc(CN2CCN(c3ncccn3)CC2)cc1	-1	-11	24	-25	-9
COc1ccccc1N=c1oc2cc(O)ccc2cc1C(=O)NCC1CCCO1 (stereo unspecified)	8	-8	2	19	-7
COc1cccc(NC(=O)CSc2nc3n[nH]c(C)c3c(=N)n2-c2cccc(OC)c2)c1	2	-31*	8	60	-9
Cc1ccccc1NCC(=O)N/N=C/c1ccc([N+](=O)[O-])cc1	3	-43*	-3	-13	0
COc1ccccc1N1CCN(CC(O)c2c(C)[nH]c3ccccc23)CC1 (stereo unspecified)	4	-7	-6	-79*	-3
CCCCCn1c(CNC(=O)CCC)nc2ccccc21	4	-25	-3	0	-8
COc1cccc(NC(=O)Cn2c(=O)n(-c3ccc(C)cc3)c(=O)c3ccccc32)c1	2	-16	12	.	1
COC(=O)Cn1ccc2cc(S(=O)(=O)N3CCCCC3)ccc21	5	-51*!	-8	8	-1
Cc1c(C(=O)NCC2CCCO2)oc2ccc(S(=O)(=O)N3CCCC3)cc12 (stereo unspecified)	5	-5	1	51	-4
CC(Oc1ccccc1)C(=O)N=Nc1c(O)[nH]c2ccc(Br)cc12 (stereo unspecified)	0	-36*	-3	0	-5
CN1CCS/C1=C\C=C1/SC(=S)N(CC(=O)O)C1=O	129*	6	-16	-68*	-7
O=C(Nc1cccc(C(F)(F)F)c1)c1cc(-c2ccco2)on1	-1	24	-21	-9	-3
Cc1cc(C(=O)NCc2cc(C)n(C)n2)sc1-c1ccccc1	6	-34*	2	-9	-8
CC(=O)c1cccc(CN2CCCC(C(=O)Nc3ccc(-c4ccco4)cc3)C2)c1 (stereo unspecified)	12	-46*	-13	-21	-11
O=C1NC2(CCC3(CC2)OCCO3)NN1c1ccccc1	2	3	-5	3	-3
Cc1nc(N)sc1-c1csc(Nc2ccccc2)n1	1	-11	3	-56*	-5
CN(C(=O)COC(=O)C1CCN(S(=O)(=O)c2c(Cl)cccc2Cl)CC1)c1ccccc1	18	-32*	-7	-3	-2
COCCCN1CCN(C2Cc3ccccc3Sc3ccc(Cl)cc32)CC1 (stereo unspecified)	4	-86*	-17	-97*	-18
COc1cccc(NC(=O)Cn2c(=O)n(CCCC(=O)NCc3ccc4c(c3)OCO4)c(=O)c3ccccc32)c1	4	2	-6	.	1
Cc1ccc(C(C)C)c(OCCNC(=O)c2cncc(Br)c2)c1	1	3	3	-52*	-12
C[C@H]1CNC(=O)c2c(C(=O)Nc3ccc(CNC(=O)OC(C)(C)C)cc3)ncn21	.	.	34*	112	.
CC(=O)Nc1ccc(NC(=O)CCc2nc3cccnc3n2Cc2cccs2)cc1	6	-9	-2	.	1
Cc1cccc(NC(=S)N/N=C/c2ccc([N+](=O)[O-])s2)c1	12	5	-6	-97*	-4
Cc1ccc([N+](=O)[O-])c(OCCCN2CCCCCC2)c1	0	.	-11	?	-12
CC1CCN(c2ccc3c(c2)S(=O)(=O)c2cccc(C(=O)NC4CCCCC4)c2C3=O)CC1	35*	-31*	4	51	-1
SMILES	D1 agonist	D1 antagonist	DRD3 agonist	DRD3 antagonist	D1 PAM
COc1ccc(CNC(=O)C2CC(c3ccc(OC)cc3)=NO2)cc1 (stereo unspecified)	5	-7	-6	-11	-4
CSC1=NCCN1S(=O)(=O)c1ccc2ccccc2c1	1	-14	5	-2	0
O=C(Nc1cccc(C(F)(F)F)c1)C1CCCN(S(=O)(=O)c2cccc3nsnc23)C1 (stereo unspecified)	-1	8	-4	.	0
Cc1ccc(C)c(N2CCN(C(=O)c3ccc4c(=O)n(CCc5ccccc5)c(=O)[nH]c4c3)CC2)c1	-1	-30*	3	.	4
Cc1cc(C)c2c(N)c(C(=O)Nc3ccc(F)cc3)sc2n1	0	-2	-10	-8	-2
CCN(CC)c1ccc(NC(=O)C(NS(=O)(=O)c2cccs2)C(C)C)c(C)c1 (stereo unspecified)	0	19	1	.	1
Cc1ccc(Cc2c(-c3ccc(Br)cc3)nc3cc(C)ccn23)cc1	.	.	-1	1	.
